AmpC detergent = qHTS Inhibitors of AmpC Beta-Lactamase (assay with detergent) | AmpC hydrolysis of nitrocefin, absorbance 480 nm, 0.01% Triton | AID 485294, 2010 | Potency, µM (top dose mostly 114 µM), most hits filed as inhibitors | 0.041% of 370,000 active; also: nearly all actives have a fitted effect of over 25% in size
Target sequence (P00811 whole entry, looked up): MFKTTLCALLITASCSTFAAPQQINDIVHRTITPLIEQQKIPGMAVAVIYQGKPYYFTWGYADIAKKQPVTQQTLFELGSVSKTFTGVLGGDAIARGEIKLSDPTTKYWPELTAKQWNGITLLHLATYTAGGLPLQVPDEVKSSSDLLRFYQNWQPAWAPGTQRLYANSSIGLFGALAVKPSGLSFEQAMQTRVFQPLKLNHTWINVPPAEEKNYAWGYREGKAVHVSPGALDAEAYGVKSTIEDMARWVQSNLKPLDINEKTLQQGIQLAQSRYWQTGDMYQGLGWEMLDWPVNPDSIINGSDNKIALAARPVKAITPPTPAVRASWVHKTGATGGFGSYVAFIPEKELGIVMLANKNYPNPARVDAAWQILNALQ
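20 mM phosphate pH 7.0 + 0.01% (detergent screen) or 0.0001% Triton X-100; 5.3 nM AmpC reagent; cpd preinc 15 min RT; nitrocefin (800 uM stock) to start; A480 q20 s × 4 min; Activity was normalised to no-enzyme and no-compound control wells.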
Pf growth 96h = Primary qHTS for delayed death inhibitors of the malarial parasite plastid, 96 hour incubation; 6.9% of 320,000 active; P. falciparum luciferase reporter growth, 96 h; Potency, µM (top dose mostly 28.7 µM), hits mostly inhibitors; AID 504834, 2011
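P. falciparum expressing integrated firefly luciferase grown in erythrocytes (2% hematocrit, 0.05% parasitemia final) with compounds for 96 hours at 37 C, 5% CO2. Growth inhibition read as loss of luminescence after adding luciferase detection reagent.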
Pf growth 48h = Primary qHTS for delayed death inhibitors of the malarial parasite plastid, 48 hour incubation. P. falciparum luciferase growth in erythrocytes, 48 h. 5.9% of 310,000 active. Potency, µM (highest dose often 28.7 µM), hits mostly inhibitors
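Parasite viability was followed by luminescence of a genomically integrated firefly luciferase. Cultures held 0.1% parasitemia at 2% hematocrit (final), incubated under 5% CO2 at 37 C.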
AmpC no deterg = qHTS Inhibitors of AmpC Beta-Lactamase (assay without detergent) | 0.52% of 330,000 active | Potency, µM (titrated, usually from 57.1 µM), most hits filed as inhibitors | AmpC nitrocefin hydrolysis, absorbance 480 nm, 0.0001% Triton | AID 485341, 2010; also: nearly all actives have a fitted effect of over 20% in size
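AmpC (5.3 nM in the dispensed reagent) in 20 mM phosphate pH 7.0 with 0.01% (detergent screen) or 0.0001% Triton X-100 was preincubated with compounds for 15 min at room temperature. Nitrocefin was then added from an 800 uM solution, and hydrolysis was followed at 480 nm.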
HCV inhibitor = qHTS Assay for Inhibitors of Hepatitis C Virus (HCV) | Huh7.5.1 HCVcc-Cre infection, luciferase reporter, 44 h | 3.4% of 340,000 active | Potency, µM (series often up to 41.8 µM), hits mostly inhibitors
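Cells seeded at 1,000/well and cultured 4 h, then compounds added followed by HCVcc-Cre virus (~0.5 moi). After 44 h further culture, luciferase substrate was added, plates held 15 min at room temperature, and luminescence read for 15 sec.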
AMA1-RON2 inh = qHTS for Inhibitors of AMA1-RON; Towards Development of Antimalarial Drug Lead: Primary Screen; Plasmodium falciparum AMA1 (3D7) - RON2 peptide interaction; AlphaScreen AMA1-biotinylated RON2 peptide binding; Potency, µM (highest dose often 58.2 µM), usual class: inhibitors; 0.2% of 360,000 active; AID 720542, 2013; also: nearly all actives have a fitted effect of over 45% in size
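AMA1 (3D7) with his tag at 25 nM final met compounds first, then biotinylated RON2 peptide at 25 nM; detection used donor plus acceptor beads, 10 µg/mL apiece, read by AlphaScreen after 30 min at room temperature.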
Numbers stand for hits; ! = a repeat was not active. Most compounds without a hit are left out; they make up all but 11% or so of the library. Calls follow the shape of the dose curve; as a rule, active = well fitted curve in the direction sought with a large enough effect; inconclusive = small, poorly fitted or top-dose-only effect, or another doubt; inactive = no such curve, though single readings can be large; an effect the other way counts as inactive or inconclusive.

What do the screens show for `COc1ccc2c(c1)[C@H]1[C@H](CO2)[C@H](c2ccccc2)[C@]2(C)C(=O)N(Cc3ccc(C)cc3)CC(=O)N12`?
AmpC no deterg: inactive; HCV inhibitor: 10µM; AMA1-RON2 inh: inactive

What do the screens show for `C=C(C)c1cccc(C(C)(C)NC(=O)NCc2ccncc2)c1`?
AmpC detergent: inactive; Pf growth 96h: inconclusive; Pf growth 48h: 13µM; AmpC no deterg: inactive; HCV inhibitor: inactive; AMA1-RON2 inh: inactive

What do the screens show for `O=C(CN1CC[n+]2c(-c3cccs3)csc21)c1ccc(Br)cc1`?
AmpC detergent: inactive; Pf growth 96h: inactive; Pf growth 48h: 13µM; AmpC no deterg: inactive; HCV inhibitor: inconclusive; AMA1-RON2 inh: inactive

What do the screens show for `O=C(COc1ccc(F)cc1)Nc1ccc(C(=O)OCc2cc(=O)n3nc(C4CC4)sc3n2)cc1`?
AmpC detergent: inactive

How did Oc1ccc2ccccc2c1/C=N/Nc1nnc(-c2ncc[nH]2)c2ccccc12 do in these assays?
AmpC detergent: inactive; Pf growth 48h: 2.6µM; AmpC no deterg: inactive; HCV inhibitor: 3.2µM; AMA1-RON2 inh: inactive

Results for CCN1C(=O)[C@H]2[C@@H](c3ccc(-c4ccc(OC)cc4)c(OC)c3)N3CCCC[C@@]3(C(=O)OC)[C@H]2C1=O ?
AmpC detergent: inactive; Pf growth 96h: 9.3µM; Pf growth 48h: 12µM; AmpC no deterg: inactive; HCV inhibitor: inconclusive; AMA1-RON2 inh: inactive

How did COc1ccc(N(CC(=O)Nc2cccc(Cl)c2C)S(=O)(=O)c2c(C)nn(C)c2C)cc1 do in these assays?
AmpC detergent: inactive

What do the screens show for `O=C(O)c1ccnc2c(O)cccc12`?
AmpC detergent: inactive; Pf growth 96h: inconclusive; Pf growth 48h: inconclusive; AmpC no deterg: inactive

What do the screens show for `CCN(CC)CCOC(=O)c1ccc(NC(=O)CCNC(=O)Cn2ccc3ccccc3c2=O)cc1`?
AmpC detergent: inactive; Pf growth 96h: 12µM; Pf growth 48h: inactive; AmpC no deterg: inactive; HCV inhibitor: inactive; AMA1-RON2 inh: inactive

What do the screens show for `CCC(N)Cc1c[nH]c2ccccc12` (stereo unspecified)?
AmpC detergent: inactive; Pf growth 96h: 0.67µM!; Pf growth 48h: inactive; AmpC no deterg: inactive; HCV inhibitor: inactive; AMA1-RON2 inh: inactive

Results for O=C(CSc1nc2ccsc2c(=O)n1Cc1ccccc1F)NCc1ccccc1Cl ?
AmpC detergent: inactive

How did O=C(CCc1nnc2n(Cc3ccccc3Cl)c(=O)c3ccccc3n12)Nc1ccccc1 do in these assays?
AmpC detergent: inactive

Screens from PubChem.
